Source: PubChem
KCC2 mod: KCC2 cotransporter modulators, thallium flux, primary screen, cell-based, HEK293 KCC2, FluoZin-2 fluorescence, MLSMR; Solute carrier family 12 member 5 (Homo sapiens), Q9H2X9; KCC2 cells, thallium flux FluoZin-2 fluorescence; B-score of Tl+ flux slope (higher = more flux/activation; lower = inhibition) at 10 µM; 190,000 tested, 2.2% active; AID 1456, 2008;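 active means thallium flux slope and its plate-corrected score both differing from the plate sample mean at a set confidence after two filtering rounds, in either direction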;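 further: slope of fluorescence scaled to starting intensity during 10 to 20 s after thallium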
L major viab: Leishmania major promastigote growth inhibition, primary screen; Leishmania major promastigotes, resazurin fluorescence viability; inhibition, % at 10 µM; 200,000 tested, 9% active; AID 1063, 2008; in the data active means inhibition above about 50%;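 further: promastigotes grown with compound for 44 hours at 28 °C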
ROMK mod: ROMK potassium channel modulators, primary screen, cell-based, thallium flux, MLSMR library. ATP-sensitive inward rectifier potassium channel 1 (Homo sapiens), P48048. B-score at 10 µM. Tet-inducible ROMK, thallium flux fluorescence; actives lie on both sides. 130,000 tested, 2% active;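 active means signal ratio slope over the read window, or its plate-corrected B-score, at least 3 SD from the plate mean, either direction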;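 further: B-score of the F/F0 ratio slope over 7 to 12 s after thallium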
WT yeast gro inh: growth inhibition of WT strain, primary screen, mitochondrial fusion inhibitor project, WT and mutant strains, chemical genetic | mitochondrial fusion phenotypic screen | 190,000 tested, 2.1% active | AID 1362, 2008 | inhibition, % at 10 µM; in the data active means inhibition above about 58%; tested in S. cerevisiae
m-calpain inh: inhibitors of pig calpain II, primary screen, biochemical, fluorogenic peptide substrate, 1536-well; purified calpain II, 30 min; inhibition, % at 16 µM; 220,000 tested, 0.37% active; AID 1236, 2008;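 active means inhibition above about 50%, limit read from the data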
Active calls of the source: *; i = inactive; x = no result given. In the library only some 12% were active in any assay of this set; here they are far more common.

SMILES	KCC2 mod	L major viab	ROMK mod	WT yeast gro inh	m-calpain inh
Cc1nc2c(c3c1[nH]c1ccccc13)C(=O)CC(C)(C)C2	-0.35	64*	x	7	-31
COc1cc(/C=C2\SC(=O)N(Cc3ccc(Cl)cc3)C2=O)cc([N+](=O)[O-])c1O	-2.2	3	1.3	56	5
Cc1ccc(N(CC(=O)NC(C)(C)C)C(=O)CS(=O)CC(=O)Nc2ccc3c(c2)OCO3)cc1 (stereo not drawn)	-2.5	-6	0.28	0	0
Cc1cc(Nc2ccccc2)n(-c2cccc(Cl)c2)n1	1.1	17	-2.3	29	-31
Cc1ccc(-n2c(SCc3ccc([N+](=O)[O-])cc3)nc3ccccc3c2=O)cc1	x	38	x	16	2
CC(C)c1ccc(/C=C2\Oc3c(ccc(O)c3CN3CCN(C)CC3)C2=O)cc1	-0.42	5	-6.6*	10	-313
CCCNC(=O)Cn1nc([N+](=O)[O-])c([N+](=O)[O-])c1C	-0.35	24	-0.44	-15	-6
Cc1onc(-c2c(Cl)cccc2Cl)c1/C(N)=N/OC(=O)C1CC1	x	x	x	x	5
CCN1CCN(C(=O)C(=O)c2c(C)[nH]c3ccccc23)CC1	-0.028	-5	0.18	-7	9
O=C(/C=C1\NC2(CCCC2)Cc2ccccc21)C(=O)N/N=C/c1ccccc1O	0.1	99*	x	-9	-76
Cn1c(=O)c2c(nc(N3CCCCCC3)n2Cc2cccc3ccccc23)n(C)c1=O	-1.4	35	-1.8	81*	3
CCOc1cc(C=O)c(Br)cc1OC1CCCC1	-0.61	83*	x	6	-17
Cn1nc(C(=O)OCC(=O)NC2CCS(=O)(=O)C2)c2ccccc2c1=O (stereo not drawn)	0.52	-6	0.21	5	-10
O=S(=O)(c1ccc(Cl)cc1)N1CCN(Cc2ccc(O)c3ncccc23)CC1	-0.37	98*	-0.19	-18	-36
O=[N+]([O-])c1cccc(N/N=C/c2cccc(O)c2O)c1	-0.85	90*	0.18	62*	-94
CCCNc1nc(N2CCCC2)nc(N2CCCC2)n1	-1	89*	-0.12	31	-11
Cc1c(C(=O)N2CCCCC2)nnn1-c1nonc1N	0.13	-7	0.88	5	-1
CC(C)Cn1c(-c2cc([N+](=O)[O-])ccc2Cl)nc2c1c(=O)[nH]c(=O)n2Cc1ccccc1	-0.95	19	x	3	-64
CN1CCN(C(=S)Nc2cccc(C(F)(F)F)c2)CC1	-0.062	83*	-0.28	10	-9
O=[N+]([O-])c1cc(/C=N/OCc2c(Cl)cccc2Cl)ccc1N1CCOCC1	-0.005	10	x	28	40
CCn1c(=N)n(CC(O)COc2cccc(C)c2)c2ccccc21 (stereo not drawn)	-1.3	58*	-3.2	-2	41
Cc1nn(C)c(C)c1CNC(=O)Nc1cccc(Cl)c1C	-0.16	-4	0.22	-16	-19
COCCn1cnc2c(c1=O)c1nc3ccccc3nc1n2/N=C/c1cccc(OC)c1	-0.0092	x	3.1	x	-65
C/C(CC(=O)Nc1cccc(Cl)c1C)=N\NC(=O)Cc1csc(N)n1	-0.013	-2	0.34	-14	-21
O=C(Nc1ccc(F)cc1)NC1(C(=O)NCc2cccs2)CCCCC1	-0.8	87*	x	5	29
SMILES	KCC2 mod	L major viab	ROMK mod	WT yeast gro inh	m-calpain inh
O=C(OC(C(=O)Nc1cc(Cl)cc(Cl)c1)c1ccccc1)C1=COCCO1 (stereo not drawn)	-0.049	12	-0.97	58*	32
Clc1ccc2oc(-c3ccccc3)cc(=NCCCN3CCOCC3)c2c1	-0.83	99*	x	63*	-1
COc1cc(C(c2c(C)[nH][nH]c2=O)c2c(C)[nH][nH]c2=O)ccc1OCc1ccc([N+](=O)[O-])cc1	-0.28	98*	-0.67	-7	-3
Nn1c(=O)[nH]c2c([nH]c3ccccc32)c1=O	0.23	-6	0.43	6	-78
O=C(Cc1c(Cl)cccc1Cl)OCC(=O)N1CCN(C(=O)c2ccco2)CC1	0.35	-4	-0.25	-19	9
COc1ccc(CCSc2nnc(C3CCCCC3)n2N)cc1	x	-1	-0.3	-7	-11
CCCCSc1nc(C)cc(SCC(=O)N/N=C/c2cccc(OC)c2O)n1	-0.26	99*	-0.86	17	-13
Cc1ccc(NC(=O)CSc2ncc3ccccn23)cc1	-0.16	-4	-0.61	-5	-37
